Source: PubChem BioAssay (NCATS)
Inconclusive results are not listed. Active and inactive are the calls of the source. Unless noted, calls come from the whole dose curve; as a rule, active = well fitted curve in the direction sought with a large enough effect; inconclusive = small, poorly fitted or top-dose-only effect, or another doubt; inactive = no such curve, though single readings can be large; an effect the other way counts as inactive or inconclusive.

Legend:
[1] = qHTS Assay for Identifying Gametocytocidal Compounds (AID 743244);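 note: % is set by controls: 0 for no effect and ±100 for the full control effect; actives lower the fluorescent signal which means gametocytes are killed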; conditions: P. falciparum 3D7 stage III-V gametocytes, alamarBlue, 72 h; max response: stronger effect = lower value
Outline: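 3D7 gametocytes, stages III–V, 20,000/well; cpd 72 h, 37 °C/5% CO2; + alamarBlue 24 h; fluor. Ex 525/Em 598.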

[2] = P-glycoprotein substrates identified in KB-8-5-11 adenocarcinoma cell line, qHTS therapeutic library screen (AID 1346987); note: nearly all actives have a fitted effect of over 65% in size; note: potency is the fitted concentration of half-maximal effect
Outline: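 Luminescence from CellTiter-Glo, read 5 min after addition, quantified survival of KB-8-5-11 (P-gp-overexpressing) cells exposed to compounds for 72 h. AC50 was derived from concentration-response curves.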

[3] = qHTS for Inhibitors of the Functional Ribonucleoprotein Complex (vRNP) of Lassa (LASV) Arenavirus: LASV Primary Screen - GLuc reporter signal (AID 1347082; calls by dose curve; tested in HEK293 reporter line; note: nearly all actives have a fitted effect of over 60% in size; note: potency is the fitted concentration of half-maximal effect)
[4] = qHTS for Inhibitors of the Functional Ribonucleoprotein Complex (vRNP) of Lassa (LASV) Arenavirus: Viability assay - alamar blue signal for LASV Primary Screen (AID 1347083; calls by dose curve; tested in HEK293 reporter line; note: % is set by controls: 0 for no effect and ±100 for the full control effect; nearly all actives have a fitted effect of over 80% in size)
[5] = qHTS for Inhibitors of the Functional Ribonucleoprotein Complex (vRNP) of Lymphocytic Choriomeningitis Arenaviruses (LCMV): Viability assay - alamar blue signal for LCMV Primary Screen (AID 1347085; calls by dose curve; tested in HEK293 reporter line; note: % is set by controls: 0 for no effect and ±100 for the full control effect; nearly all actives have a fitted effect of over 80% in size)
[6] = target: Nucleoprotein (Lymphocytic choriomeningitis virus (strain Armstrong)) (UniProt P09992); experiment: qHTS for Inhibitors of the Functional Ribonucleoprotein Complex (vRNP) of Lymphocytic Choriomeningitis Arenaviruses (LCMV): LCMV Primary Screen - GLuc reporter signal (AID 1347086; calls by dose curve; note: % is set by controls: 0 for no effect and ±100 for the full control effect; nearly all actives have a fitted effect of over 70% in size)
Chain of Nucleoprotein (Lymphocytic choriomeningitis virus (strain Armstrong)) (P09992 whole entry, looked up): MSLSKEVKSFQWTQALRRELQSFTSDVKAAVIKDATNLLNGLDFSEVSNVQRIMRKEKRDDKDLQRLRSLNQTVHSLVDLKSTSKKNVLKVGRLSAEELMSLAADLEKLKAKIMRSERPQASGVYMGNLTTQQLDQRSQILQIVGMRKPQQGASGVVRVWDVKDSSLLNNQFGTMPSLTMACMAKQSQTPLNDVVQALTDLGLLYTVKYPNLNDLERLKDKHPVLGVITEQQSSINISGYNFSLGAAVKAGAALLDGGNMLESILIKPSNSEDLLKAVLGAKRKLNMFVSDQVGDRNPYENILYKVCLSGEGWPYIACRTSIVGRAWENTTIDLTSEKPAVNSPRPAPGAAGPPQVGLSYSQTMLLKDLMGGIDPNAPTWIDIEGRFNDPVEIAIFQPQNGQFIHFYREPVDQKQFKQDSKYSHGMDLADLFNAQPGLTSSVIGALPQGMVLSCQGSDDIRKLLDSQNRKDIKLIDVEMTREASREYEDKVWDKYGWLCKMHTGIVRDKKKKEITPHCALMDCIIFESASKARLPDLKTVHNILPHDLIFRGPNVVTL

[7] = Primary qHTS for inhibitors of SARS-S pseudo-typed particle cell entry (AID 1479145; calls by dose curve; note: nearly all actives have a fitted effect of over 45% in size)
[8] = Primary qHTS for Huh7 cytotoxicity: counterscreen for inhibitors of MERS-S pseudotyped particle cell entry (AID 1479147; calls by dose curve); conditions: outcome: dose series up to 57.1 µM unless noted
[9] = Primary qHTS for inhibitors of MERS-S pseudo-typed particle cell entry (AID 1479149; calls by dose curve; note: nearly all actives have a fitted effect of over 60% in size)
[10] = Primary qHTS for Vero E6 cytotoxicity: counterscreen for inhibitors of SARS-S pseudo-typed particle cell entry (AID 1479150; calls by dose curve); conditions: outcome: dose series up to 57.1 µM unless noted
[11] = Cytotoxicity counterscreen for inhibitors of SARS-CoV-2 cell entry (AID 1645845; calls by dose curve; note: nearly all actives have a fitted effect of over 50% in size)
Outline: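 Counterscreen run in the same HEK293-ACE2 line as the pseudotyped-particle entry assay, without particles. Viability after 48 h at 37 C was read as ATP luminescence, scaled between cell-containing and cell-free wells.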

[12] = target: Glutathione peroxidase 1 (Homo sapiens) (UniProt P07203); experiment: Primary qHTS Assay for Inhibitors of Recombinant Selenoprotein Glutathione Peroxidase 1 (GPX1) (AID 1845191); note: % is set by controls: 0 for no effect and ±100 for the full control effect; nearly all actives have a fitted effect of over 65% in size
Chain of Glutathione peroxidase 1 (Homo sapiens) (P07203 whole entry, looked up): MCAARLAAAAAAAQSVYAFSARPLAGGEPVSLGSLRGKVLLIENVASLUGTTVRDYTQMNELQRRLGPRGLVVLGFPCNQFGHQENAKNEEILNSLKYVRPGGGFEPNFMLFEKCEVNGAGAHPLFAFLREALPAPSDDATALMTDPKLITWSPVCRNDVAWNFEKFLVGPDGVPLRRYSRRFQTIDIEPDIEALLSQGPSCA
Outline: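 GR-coupled readout: NADPH consumption tracked by fluorescence, ex 340/em 450 nm, at t=0 and after 15 min at RT. Final mix 10 nM GPX1, 1 mM GSH, 0.5 mM CHP, 0.5 mM NADPH, 100 nM GR, 0.01% BSA, following 30 min enzyme–compound preincubation.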

[13] = target: Phospholipid hydroperoxide glutathione peroxidase GPX4 (Homo sapiens) (UniProt P36969); experiment: Primary qHTS Assay for Inhibitors of Recombinant Selenoprotein Glutathione Peroxidase 4 (GPX4) (AID 1845192); note: nearly all actives have a fitted effect of over 65% in size
Chain of Phospholipid hydroperoxide glutathione peroxidase GPX4 (Homo sapiens) (P36969 whole entry, looked up): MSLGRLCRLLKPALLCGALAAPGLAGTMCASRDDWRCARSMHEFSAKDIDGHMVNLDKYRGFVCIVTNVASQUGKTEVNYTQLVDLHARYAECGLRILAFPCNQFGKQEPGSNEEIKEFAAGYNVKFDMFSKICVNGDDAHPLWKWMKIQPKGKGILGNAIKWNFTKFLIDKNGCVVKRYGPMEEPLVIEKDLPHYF
Outline: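 Steps: GPX4 plus compound, 30 min RT; add GR/GSH/NADPH master mix; start with cumene hydroperoxide; read 340/450 nm fluorescence at 0 and 15 min. Finals were 200 nM GPX4, 1 mM GSH, 0.5 mM CHP, 0.5 mM NADPH, 100 nM GR.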

[14] = Drug repurposing screens with cells derived from glioblastoma tumor samples (AID 1345199); conditions: GBM patient neurospheres viability, ATP luminescence, 48 h; Potency: tumour line A; series mostly up to 45.9 µM; note: % is set by controls: 0 for no effect and ±100 for the full control effect; nearly all actives have a fitted effect of over 40% in size
Outline: (§1)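 Primary testing used CD133+ neurospheres from four GBM patients, seven concentrations, 48 h exposure and ATP-based viability; confirmation added three slower-growing patient lines.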

astro = experiment: as above; conditions: viability, ATP luminescence, 48 h; series mostly up to 45.9 µM
Outline: as §1

[15] = test system: Zika virus NS2B-NS3 protease (unlinked complex); experiment: Primary screen GU Rhodamine qHTS for Zika virus inhibitors: Unlinked NS2B-NS3 protease assay (AID 1347159); note: % is set by controls: 0 for no effect and ±100 for the full control effect; nearly all actives have a fitted effect of over 60% in size
Outline: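 Percent inhibition came from the 15-min rise in Rhodamine110 fluorescence (1.5 microM substrate, ~15% conversion), normalized to no-inhibitor and no-enzyme wells and Hill-fitted. Unlinked protease, 25 nM, pH 8.0 Tris buffer; compounds up to 114 microM, 15-min preincubation.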

[16] = test system: Zika virus NS2B-NS3 protease (linked construct); experiment: Primary screen NINDS Rhodamine qHTS for Zika virus inhibitors (AID 1347160); note: % is set by controls: 0 for no effect and ±100 for the full control effect; nearly all actives have a fitted effect of over 55% in size
Outline: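 Rhodamine110-peptide cleavage (1.5 µM substrate) by 25 nM linked NS2B-NS3 enzyme at pH 8.0 (Tris, Tween 20), after 15 min RT preincubation with compounds; 15-min fluorescence change normalized to controls and Hill-fitted.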

[17] = target: Calcium and integrin-binding protein 1 (Homo sapiens) (UniProt Q99828); experiment: Primary qHTS for Identification of Calcium Integrin Binding Protein 1 (CIB1) Competitor (AID 1508620);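 note: GST tagged CIB1 binding a fluorescein labelled alphaIIb integrin peptide tracer; top concentration of the series differs between compounds; % is set by controls: 0 for no effect and ±100 for the full control effect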
Chain of Calcium and integrin-binding protein 1 (Homo sapiens) (Q99828 whole entry, looked up): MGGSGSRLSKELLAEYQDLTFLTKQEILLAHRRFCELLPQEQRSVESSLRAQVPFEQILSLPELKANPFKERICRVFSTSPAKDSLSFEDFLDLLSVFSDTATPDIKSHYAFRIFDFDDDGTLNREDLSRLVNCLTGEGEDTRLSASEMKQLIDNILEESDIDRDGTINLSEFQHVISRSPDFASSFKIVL
Outline: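 Fluorescence polarization competition: GST-tagged CIB1 (1 uM final) preincubated with compound 15 min at room temperature, then FITC-labelled alphaIIb peptide (100 nM final) added. After 15 min at room temperature, polarization read at Ex 480/Em 540.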

[18] = target: Cytochrome P450 2D6 (Homo sapiens) (UniProt P10635); experiment: Cytochrome P450 family 2 subfamily D member 6 (CYP2D6) small molecule antagonists: luciferase biochemical (cell-free) qHTS assay (AID 1645840; active = well fitted curve in the direction sought with a large enough effect in the repeat runs; an effect the other way counts as inactive or inconclusive; note: potency is the fitted concentration of half-maximal effect; nearly all actives have a fitted effect of over 55% in size)
Chain of Cytochrome P450 2D6 (Homo sapiens) (P10635 whole entry, looked up): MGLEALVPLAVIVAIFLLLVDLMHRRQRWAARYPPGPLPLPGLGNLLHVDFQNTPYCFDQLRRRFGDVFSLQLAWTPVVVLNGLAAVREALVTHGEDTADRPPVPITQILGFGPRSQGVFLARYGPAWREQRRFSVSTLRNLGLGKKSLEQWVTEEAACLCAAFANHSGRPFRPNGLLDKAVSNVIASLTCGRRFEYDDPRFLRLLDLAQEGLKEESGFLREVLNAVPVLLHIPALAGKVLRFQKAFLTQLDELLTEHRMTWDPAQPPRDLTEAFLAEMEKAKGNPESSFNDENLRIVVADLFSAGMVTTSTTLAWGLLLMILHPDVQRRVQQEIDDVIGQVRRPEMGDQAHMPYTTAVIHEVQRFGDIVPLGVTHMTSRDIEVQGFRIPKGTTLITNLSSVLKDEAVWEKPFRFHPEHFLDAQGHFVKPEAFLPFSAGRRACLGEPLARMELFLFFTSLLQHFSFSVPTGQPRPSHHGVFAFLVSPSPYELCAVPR
Outline: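 P450-Glo CYP2D6 system: proluciferin substrate converted by enzyme to luciferin, read by luminescence proportional to activity. Enzyme-substrate mix with compound 10 min at room temperature, then NADPH regeneration 1 h before detection reagent.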

[19] = target: Cytochrome P450 2C9 (Homo sapiens) (UniProt P11712); experiment: Cytochrome P450 family 2 subfamily C member 9 (CYP2C9) small molecule antagonists: luciferase biochemical (cell-free) qHTS assay (AID 1645842; active = well fitted curve in the direction sought with a large enough effect in the repeat runs; an effect the other way counts as inactive or inconclusive; note: potency is the fitted concentration of half-maximal effect; nearly all actives have a fitted effect of over 55% in size)
Chain of Cytochrome P450 2C9 (Homo sapiens) (P11712 whole entry, looked up): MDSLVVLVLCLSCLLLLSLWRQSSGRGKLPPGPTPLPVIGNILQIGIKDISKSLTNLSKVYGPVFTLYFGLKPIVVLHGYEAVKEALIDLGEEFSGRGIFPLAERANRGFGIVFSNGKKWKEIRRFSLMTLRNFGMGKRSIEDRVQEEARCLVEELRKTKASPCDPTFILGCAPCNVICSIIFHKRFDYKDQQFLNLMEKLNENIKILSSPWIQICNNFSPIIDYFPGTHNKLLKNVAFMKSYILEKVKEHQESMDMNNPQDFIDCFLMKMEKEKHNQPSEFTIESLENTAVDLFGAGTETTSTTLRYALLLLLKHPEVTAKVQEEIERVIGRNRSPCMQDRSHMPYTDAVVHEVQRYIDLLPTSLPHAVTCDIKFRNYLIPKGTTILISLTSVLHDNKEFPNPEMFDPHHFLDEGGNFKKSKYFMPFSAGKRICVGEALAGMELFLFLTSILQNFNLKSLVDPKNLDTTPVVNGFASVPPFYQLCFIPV
Outline: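 P450-Glo CYP2C9 system: proluciferin substrate with enzyme in mix containing 0.4% BSA, 10 min at room temperature, then NADPH regeneration solution added and incubated 1 h at 37C. Detection reagent stopped reaction; luminescence read after 20 min as RLU.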

[20] = Primary qHTS for inhibitors of nuclear receptor binding SET domain protein 2 (NSD2) in an isogenic RCH-ACV NSD2 p.E1099K mutant (9B) (AID 1645876); note: potency is the fitted concentration of half-maximal effect; nearly all actives have a fitted effect of over 70% in size
[21] = Primary qHTS for inhibitors of nuclear receptor binding SET domain protein 2 (NSD2) in an RCH-ACV wild type WT cells (2C) (AID 1645877); note: potency is the fitted concentration of half-maximal effect; nearly all actives have a fitted effect of over 70% in size
[22] = target: Luciferin 4-monooxygenase (Photinus pyralis) (UniProt P08659); experiment: Primary firefly luciferase (FLuc) qHTS assay for identification of artifact compounds. (AID 1845220); conditions: outcome: dose series up to 54.1 µM unless noted;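 note: plate controls were DMSO vehicle for no effect and no enzyme for full effect; nearly all actives have a fitted effect of over 60% in size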
Outline: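 Titrated compounds were incubated 15 min at RT, protected from light, with luciferin and ATP at 10 uM; reaction started with 10 nM FLuc, luminescence imaged at 5 min, and concentration-response fitted by Hill equation.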

[23] = Primary fluorescence-based thiol-reactive (MSTI) qHTS assay for identification of artifact compounds. (AID 1845221);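 note: thiol-reactive compounds lower the probe fluorescence signal; nearly all actives have a fitted effect of over 65% in size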
Outline: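 First, 4 uM MSTI in 2% DMSO/PBS pH 7.4 was dispensed; next, compounds were added; then plates sat 1 h at room temperature without light. Finally, emission at 598 nm was recorded.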

[24] = test system: Nanoluciferase (engineered Oplophorus gracilirostris luciferase); experiment: Primary Nanoluciferase (NLuc) qHTS assay for identification of artifact compounds. (AID 1845222);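 note: NLuc secreted into diluted conditioned medium of S16 cells; 0% = DMSO and -100% = no enzyme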
Outline: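 qHTS format, against NLuc in S16 cell-conditioned medium. Nano-Glo substrate 1:100 was added after 15 min at room temperature. Luminescence was taken after a further 5 min.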

[25] = Primary redox qHTS assay for identification of artifact compounds. (AID 1845223);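 note: 0% = DMSO and 100% = reference compound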
Outline: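 Redox-cycling detection via DTT (250 uM final) oxidation coupled to Amplex Red (25 uM)/HRP (250 mU/mL) in HBSS. 15 min preincubation plus 30 min after DTT, room temperature. Ex/Em 525/598 nm; 4-parameter Hill fit against DMSO and 10 uM DA3003.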

HeLa = experiment: Primary qHTS to identify gynecologic anti-cancer compounds using libraries of approved drugs and bioactive compounds (AID 1345084); conditions: Gynecologic cancer cell panel viability, ATPlite luminescence, 48 h; series mostly up to 57.5 µM; note: % is set by controls: 0 for no effect and ±100 for the full control effect; nearly all actives have a fitted effect of over 55% in size
Outline: (§2)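 48 h compound exposure at 37 C, 5% CO2; five-point qHTS. ATPlite luminescence readout of cell ATP.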

Tov-21-G = experiment: as above; conditions: Gynecologic cancer cell panel viability, ATPlite luminescence, 48 h; series mostly up to 57.5 µM
Outline: as §2

[26] = P-glycoprotein substrates identified in KB-3-1 adenocarcinoma cell line, qHTS therapeutic library screen (AID 1346986)
Outline: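 In 1536-well format, 500 cells/well received pinned compound titrations and were incubated 72 h, 5% CO2. Viability was read by CellTiter-Glo; cytotoxic if AC50 < 10 uM and efficacy >50%.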

[27] = qHTS drug screen for cell cycle checkpoint inhibitors in PARPi-resistant BRCA-mutant ovarian cancer cell lines. (AID 1963452; calls by dose curve); conditions: PEO1/OlaR viability, CellTiter-Glo luminescence, 96 h, stronger effect = lower value
Outline: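 PEO1, PEO4 and PEO1/OlaR ovarian cancer cells, 600 per well, exposed 96 h at 37C to a dilution series. Viability read by CellTiter-Glo luminescence, normalized to DMSO and empty wells; activity summarized as Z-AUC.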

COC(=O)[C@H]1[C@@H](OC(=O)c2ccccc2)C[C@@H]2CC[C@H]1N2C
inactive: max response [1] -15.4% | Potency [2] | Potency [3] | Potency [4] | Potency [5] | Potency [6] | Potency [7] | outcome [8] inactive [at 114 µM] | Potency [9] | outcome [10] inactive [at 114 µM] | Potency [11] | Potency [12] | Potency [13] | Potency [14] | Potency (astro)

C=C1C(=O)[C@@]23[C@H](O)C[C@@H]4C(C)(C)CC[C@H](O)[C@]4(C)[C@@H]2C[C@H](O)[C@@H]1[C@H]3O
active: Potency [3] 8.91 µM

CN(C(=O)CN1C(=O)COc2cc(Cl)c(Cl)cc21)[C@@H](CN1CCCC1)c1ccc(-c2cccc(C(N)=O)c2)cc1
active: Potency [18] 16.9 µM | Potency [19] 13.5 µM | Potency [20] 8.17 µM | Potency [21] 7.28 µM
inactive: Potency [15] | Potency [16] | Potency [17] | Potency [12] | Potency [13] | outcome [22] | Potency [23] | Potency [24] | Potency [25] | Potency (HeLa) | Potency (Tov-21-G)

COc1cc2c(cc1F)C(c1ccccc1Cl)=Nc1c(n[nH]c1C)N2
-0.883: Z-AUC ([27]; measured here: PEO1 parental Z-AUC)
inactive: Potency [11] | Potency [13] | Z-AUC [27] -0.71
active: Potency [26] 2.06 µM | Potency [2] 1.3 µM | Potency [21] 1.03 µM
-0.718: Z-AUC ([27]; measured here: PEO4 Z-AUC)
